# Results taken from PubChem BioAssay.
# “And” between values parts separate entries of the source, which are not always exact repeats. Equal values may be shown once. The list shows a part of the results. Records with an inconclusive call do not appear. The source made the active and inactive calls.
# Experiments:
# [1] = inhibitors of TNFa-induced NFkB p65 translocation, primary screen, imaging, HUVEC, MLSMR starter and 10KST1 sets (AID 438;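 active = inhibition above 20% together with a positive visual image hit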;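 also: compound added about 3h40 before a 20 min TNFalpha stimulation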;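 as to inhibition: signal is the nuclear over cytoplasmic p65 intensity ratio per well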); conditions: HUVEC TNFa-induced p65 nuclear translocation; cell count: measured here: nuclei count (cytotoxicity indicator), at 2.08 µM; inhibition: at 2 µM, stronger effect = higher value, 0% TNFa-plus-vehicle, 100% no-TNFa wells
# [2] = reduction of polyQ htt aggregates in cells – imaging, exon1htt(103Q)mCFP cells, high-content imaging, primary screen (AID 483;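 active = visual image review flags a hit and inhibition of aggregation exceeds 20%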;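 also: compound exposure lasted 3 days before fixation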;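 as to nuclei count: percent of the per-plate median nuclei count of sample wells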); conditions: exon1htt(103Q)mCFP cell line, aggregate imaging, at 2 µM; inhibition of aggregation: stronger effect = higher value; nuclei count: measured here: cell count, toxicity
# [3] = endothelial E-selectin expression blockers – imaging, HUVEC, immunofluorescence, MLSMR starter and 10KST1 sets, primary screen (AID 487;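 active = visually confirmed hit in the image check and inhibition above 20%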;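 as to inhibition: signal is fraction of cell area covered by stained E-selectin grains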;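 as to nuclei count: 100% = median nuclei count of all wells on the same plate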); conditions: HUVEC TNFalpha-induced E-selectin immunofluorescence imaging, at 2 µM; inhibition: stronger effect = higher value; nuclei count: measured here: cell number, toxicity
# [4] = Primary imaging screen for DUSP6 inhibitors that restore phospho-Erk in transfected HeLa cells, chemical complementation (AID 609;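 active = compounds giving at least 50% inhibition in the cell-based MKP-3 phosphatase rescue imaging test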;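 as to inhibition: phospho-Erk level distribution per well compared with pooled transfected vehicle control wells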); conditions: HeLa MKP-3 transfected, phospho-Erk imaging KS statistic, at 10 µM, cells stimulated with TPA for 15 min
# [5] = molecular target: Dual specificity protein phosphatase 6 (Homo sapiens) (UniProt Q16828); test: as above; conditions: HeLa MKP-3 transfected, phospho-Erk imaging KS statistic; at 10 µM; stronger effect = higher value; cells stimulated with TPA for 15 min
# Dual specificity protein phosphatase 6 (Homo sapiens), sequence (Q16828 whole entry, looked up): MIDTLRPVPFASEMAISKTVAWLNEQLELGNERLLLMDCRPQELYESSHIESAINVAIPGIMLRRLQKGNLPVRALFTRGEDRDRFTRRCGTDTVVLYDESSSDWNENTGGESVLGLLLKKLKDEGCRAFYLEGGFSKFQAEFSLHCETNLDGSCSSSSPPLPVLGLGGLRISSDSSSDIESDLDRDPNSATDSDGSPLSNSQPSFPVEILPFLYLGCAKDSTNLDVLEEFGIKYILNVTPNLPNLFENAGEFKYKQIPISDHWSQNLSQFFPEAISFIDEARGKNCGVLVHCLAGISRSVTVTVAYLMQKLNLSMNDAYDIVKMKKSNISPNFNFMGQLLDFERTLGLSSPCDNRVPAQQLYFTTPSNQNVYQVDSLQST
# [6] = molecular target: Voltage-gated potassium channel subunit beta-2 (Rattus norvegicus) (UniProt P62483); test: inhibitors of rat Kvbeta2 reductase activity – biochemical, NADPH fluorescence, primary screen (AID 622;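 active = fluorescence slope higher than the sample average by over 3 SD, cut at about -0.22 in these data, passing the limit was not always enough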;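 also: slope of raw intensity against log time taken from 70 to 1610 s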); conditions: recombinant KvBeta, 4-cyanobenzaldehyde reduction, at 10 µM, stronger effect = higher value
# Voltage-gated potassium channel subunit beta-2 (Rattus norvegicus), sequence (P62483 whole entry, looked up): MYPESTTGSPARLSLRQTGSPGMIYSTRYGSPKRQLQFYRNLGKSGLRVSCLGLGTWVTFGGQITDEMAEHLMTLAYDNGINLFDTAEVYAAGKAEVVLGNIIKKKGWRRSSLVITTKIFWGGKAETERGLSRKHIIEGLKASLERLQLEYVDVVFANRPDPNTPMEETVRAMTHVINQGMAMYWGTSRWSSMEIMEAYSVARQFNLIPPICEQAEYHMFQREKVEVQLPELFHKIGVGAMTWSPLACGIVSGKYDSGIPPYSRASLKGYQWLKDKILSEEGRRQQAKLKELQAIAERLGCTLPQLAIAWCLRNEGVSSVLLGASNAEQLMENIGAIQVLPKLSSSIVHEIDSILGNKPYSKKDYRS
# [7] = molecular target: Voltage-gated potassium channel subunit beta-2 (Rattus norvegicus) (UniProt P62483); test: enhancers of rat Kvbeta2 NADPH turnover – biochemical, NADPH fluorescence, primary screen (AID 623;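 active = NADPH fluorescence slope more negative than the mean of all samples by about 3 SD, 99.7% confidence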;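 also: fluorescence intensity change per second fitted from 20 to 320 s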); conditions: Recombinant KvBeta, NADPH fluorescence decrease slope, 10 min; at 10 µM; stronger effect = lower value
# [8] = molecular target: Alpha-2C adrenergic receptor (Homo sapiens) (UniProt P18825); test: compounds altering alpha2C-coupled GIRK flux – cell-based, HEK293 alpha2C/GIRK1/2, thallium flux, primary screen (AID 624;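 active = fluorescence slope after compound addition differing from the mean of all screened samples at 99.7% confidence, in either direction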;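 also: slope of fluorescence ratio to pre-addition baseline per second over 15 to 24 s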); conditions: thallium flux BTC fluorescence, at 10 µM, actives lie on both sides
# Alpha-2C adrenergic receptor (Homo sapiens), sequence (P18825 whole entry, looked up): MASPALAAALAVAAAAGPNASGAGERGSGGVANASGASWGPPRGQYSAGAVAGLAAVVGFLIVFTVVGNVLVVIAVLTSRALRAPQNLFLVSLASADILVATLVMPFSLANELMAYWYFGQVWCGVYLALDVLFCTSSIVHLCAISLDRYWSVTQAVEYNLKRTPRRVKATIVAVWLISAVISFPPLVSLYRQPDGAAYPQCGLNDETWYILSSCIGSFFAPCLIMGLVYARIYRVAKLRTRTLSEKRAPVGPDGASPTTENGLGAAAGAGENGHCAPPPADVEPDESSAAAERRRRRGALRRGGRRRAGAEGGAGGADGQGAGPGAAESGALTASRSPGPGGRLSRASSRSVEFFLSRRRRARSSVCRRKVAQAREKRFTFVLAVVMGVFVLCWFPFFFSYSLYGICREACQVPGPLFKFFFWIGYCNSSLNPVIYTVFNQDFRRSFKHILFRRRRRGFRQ
# [9] = loss of swimming-algae plug formation – whole organism, Chlamydomonas reinhardtii, WT vs cilia-less mutant, absorbance, 96-well, primary screen (AID 463189;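 active = inhibition at or above 50% relative to wild type and mutant plate controls; inactive = inhibition below 50%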;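 also: 0% = wild type cc124 cells in DMSO and 100% = ciliumless bld1 mutant cells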); conditions: Chlamydomonas reinhardtii gravitaxis, OD600 absorbance, 2 days; at 10 µM; stronger effect = higher value
# [10] = blockers of RIG-like receptor reporter activation – cell-based, Sendai virus stimulus, luciferase, 10K MLSCN set, TLR/RLR signaling modifier project, primary screen (AID 602276;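 active = inhibition at or above 50% at 10 µM; inactive = inhibition below 50%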;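 also: firefly luciferase from ISG56 promoter only with Renilla not read in this screen; 0% = Sendai virus plus DMSO and 100% = medium plus DMSO without virus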); conditions: HEK293 RL24 IRF3 luciferase reporter, at 10 µM, stronger effect = higher value
# [11] = TLR3 IRF3 reporter activation blockers – cell-based, poly I:C stimulus, luciferase, 10K MLSCN set, primary screen (AID 602277;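 active = inhibition of the reporter signal at or above 50%; inactive = inhibition below 50%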); conditions: HEK293-TLR3 RL24 IRF3 luciferase reporter, at 10 µM, stronger effect = higher value
# [12] = molecular target: Solute carrier family 12 member 5 (Homo sapiens) (UniProt Q9H2X9); test: retest of KCC2 transport modulators without sodium – cell-based, HEK293 KCC2, thallium flux, secondary assay, confirmation (AID 1713;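 active = thallium flux slope above the same plate's solvent-only control mean plus 3 SD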); conditions: FluoZin2 fluorescence, at 10 µM, stronger effect = higher value
# Solute carrier family 12 member 5 (Homo sapiens), sequence (Q9H2X9 whole entry, looked up): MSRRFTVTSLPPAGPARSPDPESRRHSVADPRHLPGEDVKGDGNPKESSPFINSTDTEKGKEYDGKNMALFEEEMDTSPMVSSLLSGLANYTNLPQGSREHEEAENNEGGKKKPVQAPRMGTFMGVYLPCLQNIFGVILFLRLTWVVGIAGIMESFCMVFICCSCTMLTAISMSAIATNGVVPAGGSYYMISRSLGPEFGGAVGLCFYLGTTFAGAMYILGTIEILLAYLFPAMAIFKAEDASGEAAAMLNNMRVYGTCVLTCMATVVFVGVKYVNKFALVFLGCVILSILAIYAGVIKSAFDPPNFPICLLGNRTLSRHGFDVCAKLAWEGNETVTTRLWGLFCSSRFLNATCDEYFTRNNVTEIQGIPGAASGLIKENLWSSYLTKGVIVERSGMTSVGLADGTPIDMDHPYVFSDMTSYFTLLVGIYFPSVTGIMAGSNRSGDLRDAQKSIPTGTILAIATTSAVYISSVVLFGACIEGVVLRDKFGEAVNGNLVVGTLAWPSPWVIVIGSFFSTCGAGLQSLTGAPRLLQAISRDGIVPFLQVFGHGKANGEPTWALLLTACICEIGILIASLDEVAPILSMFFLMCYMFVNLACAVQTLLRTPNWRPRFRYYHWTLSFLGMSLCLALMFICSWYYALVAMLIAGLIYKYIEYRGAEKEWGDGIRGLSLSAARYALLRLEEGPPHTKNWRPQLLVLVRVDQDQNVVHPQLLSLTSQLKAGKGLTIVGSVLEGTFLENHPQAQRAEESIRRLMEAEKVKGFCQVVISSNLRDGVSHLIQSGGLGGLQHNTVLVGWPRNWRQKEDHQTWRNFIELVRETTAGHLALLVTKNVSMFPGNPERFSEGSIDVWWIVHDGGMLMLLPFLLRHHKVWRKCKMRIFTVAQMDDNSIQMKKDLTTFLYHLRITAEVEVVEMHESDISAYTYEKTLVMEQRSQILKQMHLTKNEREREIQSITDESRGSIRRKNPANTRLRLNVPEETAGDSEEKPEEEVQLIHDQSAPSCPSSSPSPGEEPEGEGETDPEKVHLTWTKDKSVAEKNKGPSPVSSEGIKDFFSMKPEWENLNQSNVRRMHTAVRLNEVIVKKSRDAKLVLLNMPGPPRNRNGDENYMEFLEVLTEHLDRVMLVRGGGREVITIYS
# [13] = molecular target: Solute carrier family 12 member 5 (Homo sapiens) (UniProt Q9H2X9); test: retest of KCC2 transport modulation, ouabain-free – cell-based, HEK293 KCC2, thallium flux, FluoZin2, secondary assay 2, confirmation (AID 1715); conditions: HEK293-KCC2, thallium flux FluoZin2 fluorescence; at 10 µM; actives lie on both sides; F/F0 rise rate, 10–20 s post-thallium;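 also: raw slope with 0.1% DMSO as baseline and bumetanide as block control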
# [14] = compound effects on native HEK Tl+ uptake – HEK cells, counterscreen 1, counter-screen for KCC2 modulator project, confirmation (AID 1716;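 active = thallium flux rate significantly above the same plate's solvent-only control wells, beyond their mean plus 3 SD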); conditions: HEK293 parental cells, thallium flux FluoZin2, ouabain; at 10 µM; baseline-ratio fluorescence slope, 10–20 s after thallium
# [15] = molecular target: Solute carrier family 12 member 5 (Homo sapiens) (UniProt Q9H2X9); test: modulation of KCC2 thallium flux in HEK cells – cell-based, ouabain, retest, confirmation (AID 1717;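 active = thallium flux slope beyond 3 SD from same-plate DMSO control mean in most replicates, usually higher, sometimes lower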;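 also: slope of initial-normalized fluorescence between seconds 10 and 20 after thallium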); conditions: HEK293-KCC2, thallium flux FluoZin2 fluorescence, at 10 µM, bidirectional: low = inhibitor, high = activator
# PubChem AID 1714 = conditions: HEK293-KCC2 + bumetanide/ouabain, thallium flux FluoZin2; at 10 µM; stronger effect = higher value
# [16] = native HEK Tl+ uptake effects, second counter-screen – HEK cells, counterscreen 2, counter-screen for KCC2 modulator project, confirmation (AID 1718;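 active = thallium flux slope above the same plate's solvent-control mean plus 3 SD in both duplicate wells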;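 also: run without ouabain in cells lacking the KCC2 cotransporter; slope of fluorescence scaled to its starting value between 10 and 20 s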); conditions: HEK293 parental, thallium flux FluoZin-2 fluorescence slope; at 10 µM
# [17] = molecular target: Muscarinic acetylcholine receptor M4 (Homo sapiens) (UniProt P08173); test: M4-linked GIRK flux change, two-sided – cell-based, HEK293 M4/GIRK, thallium flux, BTC-AM, M4 allosteric agonist project, primary screen (AID 625;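 active = fluorescence slope after compound addition differing from the mean of all tested samples at 99.7% confidence, mostly higher but some lower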;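 also: thallium influx through GIRK channels coupled to M4 in HEK293 cells with BTC-AM dye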); conditions: at 10 µM, actives lie on both sides
# Muscarinic acetylcholine receptor M4 (Homo sapiens), sequence (P08173 whole entry, looked up): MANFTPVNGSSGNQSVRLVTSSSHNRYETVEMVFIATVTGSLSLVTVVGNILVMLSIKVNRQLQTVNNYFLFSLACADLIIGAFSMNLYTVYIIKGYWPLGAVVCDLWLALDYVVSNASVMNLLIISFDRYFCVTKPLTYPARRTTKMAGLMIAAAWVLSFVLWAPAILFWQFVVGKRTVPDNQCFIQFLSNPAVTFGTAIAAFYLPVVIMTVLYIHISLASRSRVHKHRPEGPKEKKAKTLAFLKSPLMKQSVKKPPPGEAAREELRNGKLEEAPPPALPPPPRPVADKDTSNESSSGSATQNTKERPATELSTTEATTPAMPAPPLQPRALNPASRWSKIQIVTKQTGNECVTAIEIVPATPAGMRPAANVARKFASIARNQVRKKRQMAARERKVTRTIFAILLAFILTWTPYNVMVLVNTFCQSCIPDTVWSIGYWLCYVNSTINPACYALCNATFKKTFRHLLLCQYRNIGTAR
# [18] = inhibitors of larval lipid processing in zebrafish, primary screen, whole organism, PED6 fluorescence, gall bladder and intestine (AID 686;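 active = a full or partial loss of lipid-probe fluorescence in the fish gall bladder, intestine or both, judged by eye; inactive = no fluorescence loss, or compound toxic to the fish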;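 also: larvae 5 to 7 days old with five fish per well; signal comes from phospholipase A2 cleavage of quenched PED6 carried via bile; overnight exposure to compound and PED6 before scoring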); conditions: Zebrafish larvae PED6 lipid processing, fluorescence scoring; screened at 20 µM (by protocol)
# [19] = measured here: cell density z-score
# [20] = measured here: nuclear c-Myc green intensity z-score
# [21] = measured here: nuclear pErk red intensity z-score, stronger effect = higher value
compound,measurement,setting,value
CCCCC(=O)O[C@H]1CC[C@H]2[C@@H]3CCc4cc(O)ccc4[C@H]3CC[C@]12C,cell count,[1],524
same,inhibition,[1],-3.1% (inactive)
same,inhibition of aggregation,[2],7% (inactive)
same,nuclei count,[2],88.9%
same,inhibition,[3],-104% (inactive)
same,nuclei count,[3],131%
same,z-score,[4]; [19],-0.577
same,z-score,[4]; [20],-1.69
same,z-score,[4]; [21],-0.657
same,inhibition,[5],-0.828% (inactive)
same,fluorescence slope,[6],-0.453 (inactive)
same,NADPH fluorescence slope,[7],-3e-05 (inactive)
same,slope,[8],0.00721 (inactive)
same,inhibition,[9],22.7% (inactive)
same,inhibition,[10],16.8% (inactive)
same,inhibition,[11],40.4% (inactive)
N#Cc1ccc(C(=O)Nc2nc(-c3cccs3)c(C(=O)C(F)(F)F)s2)cc1,normalised thallium flux (F/F0 slope),[12],0.00795 (inactive)
same,normalized thallium flux,[13],0.033 (inactive)
same,thallium flux rate (normalised fluorescence),[14],0.00821 (inactive)
same,"raw Tl+ flux slope (below DMSO = inhibition, above = activation)",[15],0.0191 (inactive)
CC(C)CNC(=S)NC(=O)c1ccc(Cl)cc1,normalized thallium flux,PubChem AID 1714,0.0714 (active)
same,normalized thallium flux,[13],0.0638 (active)
same,thallium flux rate (normalised fluorescence),[14],0.0685 (active)
same,"raw Tl+ flux slope (below DMSO = inhibition, above = activation)",[15],0.0663 (active)
same,thallium flux slope,[16],0.0594 (active)
COc1ccc(Cl)cc1S(=O)(=O)Nc1cccc(C(=O)O)c1,normalised thallium flux (F/F0 slope),[12],0.00707 (inactive)
same,normalized thallium flux,[13],0.0299 (inactive)
same,thallium flux slope,[16],0.0107 (inactive)
CCOc1ccc(C2/C(=C(/O)c3ccc(OC)cc3)C(=O)C(=O)N2c2cc(C)on2)cc1OC (configuration not stated),cell count,[1],314
same,inhibition,[1],-5.2% (inactive)
same,inhibition of aggregation,[2],2.5% (inactive)
same,nuclei count,[2],87.7%
same,inhibition,[3],-84.6% (inactive)
same,nuclei count,[3],122%
same,z-score,[4]; [19],0.762
same,z-score,[4]; [20],0.679
same,z-score,[4]; [21],-1.01
same,inhibition,[5],-5.26% (inactive)
same,fluorescence slope,[6],-0.434 (inactive)
same,NADPH fluorescence slope,[7],-0.000115 (inactive)
same,slope,[8],0.00335 (inactive)
same,inhibition,[9],-9.21% (inactive)
same,inhibition,[10],-8.23% (inactive)
same,inhibition,[11],-11.7% (inactive)
CCC(CC)NC(=O)CSc1nnc(-c2c[nH]c3ccccc23)o1,normalized thallium flux,PubChem AID 1714,0.00461 (inactive)
same,normalized thallium flux,[13],0.0248 (active)
same,thallium flux rate (normalised fluorescence),[14],0.00757 (inactive)
same,thallium flux slope,[16],0.0106 (inactive)
CCc1cc(=O)oc2c(CN3CCN(C)CC3)c(O)c(Cl)cc12,cell count,[1],430
same,inhibition,[1],3.2% (inactive)
same,inhibition of aggregation,[2],27.8% (inactive)
same,nuclei count,[2],85.9%
same,inhibition,[3],-40.7% (inactive)
same,nuclei count,[3],101%
same,z-score,[4]; [19],1.84
same,z-score,[4]; [20],0.822
same,z-score,[4]; [21],-1.78
same,inhibition,[5],26.3% (inactive)
same,fluorescence slope,[6],-0.266 (inactive)
same,NADPH fluorescence slope,[7],-4.4e-05 (inactive)
same,slope,[8],0.00532 (inactive)
same,inhibition,[9],13.3% (inactive)
same,inhibition,[10],16.8% (inactive)
same,inhibition,[11],22.6% (inactive)
CC(C)OC(=O)C(C)(C)Oc1ccc(C(=O)c2ccc(Cl)cc2)cc1,cell count,[1],484
same,inhibition,[1],-9% (inactive)
same,inhibition of aggregation,[2],28.8% (inactive)
same,nuclei count,[2],89.5%
same,inhibition,[3],-10.1% (inactive)
same,nuclei count,[3],97.2%
same,z-score,[4]; [19],0.497
same,z-score,[4]; [20],-1.12
same,z-score,[4]; [21],0.95
same,inhibition,[5],-8.38% (inactive)
same,fluorescence slope,[6],-0.446 (inactive)
same,NADPH fluorescence slope,[7],1.6e-05 (inactive)
same,slope,[8],0.00465 (inactive)
same,inhibition,[9],-3.15% (inactive) and 23.4% (inactive)
same,inhibition,[10],-6.93% (inactive)
same,inhibition,[11],18.9% (inactive)
CC1CC(C)(C)n2c(O)c(N=NC(N)=S)c3cccc1c32 (configuration not stated),normalized thallium flux,PubChem AID 1714,0.0259 (active)
same,normalized thallium flux,[13],0.0382 (inactive)
same,"raw Tl+ flux slope (below DMSO = inhibition, above = activation)",[15],0.0373 (active)
Cc1sc2ncnc(Sc3nc4ccccc4s3)c2c1C,normalised thallium flux (F/F0 slope),[12],0.0102 (inactive)
same,normalized thallium flux,[13],0.0292 (inactive)
same,thallium flux rate (normalised fluorescence),[14],0.00801 (inactive)
same,thallium flux slope,[16],0.0107 (inactive)
O=C(CSc1cccc2cccnc12)N/N=C/c1cccnc1,normalized thallium flux,PubChem AID 1714,0.0504 (active)
same,normalized thallium flux,[13],0.0285 (inactive)
same,thallium flux rate (normalised fluorescence),[14],0.0251 (active)
same,"raw Tl+ flux slope (below DMSO = inhibition, above = activation)",[15],0.0449 (active)
same,thallium flux slope,[16],0.0116 (active)
CCOC(=O)c1c(NC(=S)NC)sc2c1CCCC2,normalised thallium flux (F/F0 slope),[12],0.0181 (active)
same,normalized thallium flux,[13],0.0972 (active)
same,thallium flux rate (normalised fluorescence),[14],0.0987 (active)
same,thallium flux slope,[16],0.101 (active)
Cc1cccc(N(CC(O)CN(C)C)S(=O)(=O)c2ccccc2)c1 (configuration not stated),cell count,[1],660
same,inhibition,[1],-8.8% (inactive)
same,inhibition,[3],-9.3% (inactive)
same,nuclei count,[3],177%
same,z-score,[4]; [19],0.811
same,z-score,[4]; [20],0.15
same,z-score,[4]; [21],0.694
same,inhibition,[5],1.42% (inactive)
same,fluorescence slope,[6],-0.413 (inactive)
same,NADPH fluorescence slope,[7],-6e-05 (inactive)
same,fluorescence slope,[17],0.00446 (inactive)
same,outcome,[18],inactive
same,normalised thallium flux (F/F0 slope),[12],0.00903 (inactive)
same,normalized thallium flux,[13],0.0335 (inactive)
same,thallium flux rate (normalised fluorescence),[14],0.00768 (inactive)
same,"raw Tl+ flux slope (below DMSO = inhibition, above = activation)",[15],0.0203 (inactive)
same,thallium flux slope,[16],0.0103 (inactive)
same,inhibition,[9],30.7% (inactive)
Cc1[nH]n(-c2ccccc2)c(=O)c1N=Nc1ccccc1C(=O)N1CCCCC1,normalized thallium flux,PubChem AID 1714,0.0338 (active)
same,normalized thallium flux,[13],0.03 (inactive)
same,thallium flux rate (normalised fluorescence),[14],0.0142 (active)
same,"raw Tl+ flux slope (below DMSO = inhibition, above = activation)",[15],0.0253 (active)
C/C(=N\NC(=S)NC1CCCCC1)c1ccc(C)o1,normalized thallium flux,PubChem AID 1714,0.0335 (active)
same,normalized thallium flux,[13],0.0359 (inactive)
same,thallium flux rate (normalised fluorescence),[14],0.017 (active)
same,"raw Tl+ flux slope (below DMSO = inhibition, above = activation)",[15],0.0406 (active)
CCOC(=O)c1ccccc1N1C(=O)C2Sc3[nH]c(=O)sc3C(/C=C/c3ccccc3)C2C1=O (configuration not stated),normalised thallium flux (F/F0 slope),[12],0.00694 (inactive)
same,normalized thallium flux,[13],0.0266 (active)
same,thallium flux rate (normalised fluorescence),[14],0.00732 (inactive)
same,"raw Tl+ flux slope (below DMSO = inhibition, above = activation)",[15],0.00834 (active)
same,thallium flux slope,[16],0.0106 (inactive)
